A selection: hits, their analogues and other compounds. The true share with any hit is near 2.4%.
D2 ag-1: Beta-Arrestin HTS for Positive Allosteric Modulators of the Human D2 Dopamine Receptor: Agonists. D(2) dopamine receptor (Homo sapiens), P14416. DiscoveRx PathHunter D2 beta-arrestin, luminescence, 90 min; 100% = 57 uM dopamine signal. activation, % (no concentration beside the values). hit rate 0.084% among 360,000. AID 624465, 2012; in the data active = activation above about 40%
Target sequence (P14416 whole entry, looked up): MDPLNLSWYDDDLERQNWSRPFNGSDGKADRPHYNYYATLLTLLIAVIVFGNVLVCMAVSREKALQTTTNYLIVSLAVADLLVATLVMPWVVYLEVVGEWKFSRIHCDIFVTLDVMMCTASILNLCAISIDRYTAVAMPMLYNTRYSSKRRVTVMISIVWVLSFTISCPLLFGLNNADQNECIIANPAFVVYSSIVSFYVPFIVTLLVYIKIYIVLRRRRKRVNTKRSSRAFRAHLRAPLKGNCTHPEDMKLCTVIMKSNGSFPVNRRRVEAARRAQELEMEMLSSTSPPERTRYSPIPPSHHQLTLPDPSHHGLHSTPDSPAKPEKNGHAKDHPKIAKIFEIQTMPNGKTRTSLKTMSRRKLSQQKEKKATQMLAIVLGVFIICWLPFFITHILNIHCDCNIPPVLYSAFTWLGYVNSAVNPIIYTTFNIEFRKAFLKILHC
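DiscoveRx PathHunter D2 beta-arrestin cells (2,100/well) attached overnight, then compound-stimulated 90 min at 37 C in HBSS/10 mM HEPES/0.1% Tween-20 buffer; beta-galactosidase complementation read by luminescence after 1 h at ambient temperature. Dopamine 57 uM final (EC100) as control.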
D2 ag-2: HTS Assay for Allosteric Agonists of the Human D2 Dopamine Receptor: Primary Screen for Agonists | D(2) dopamine receptor (Homo sapiens), P14416 | HEK293 T-REx D2 cells, calcium flux agonist mode | activation, % at 2 µM | hit rate 0.53% among 340,000 | AID 485358, 2010;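 active = activation over 3 SD above normal in the single-dose calcium agonist read, cut at about 30% in these data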; also: 0% is about no effect
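Calcium-flux readout, 1 cycle/sec over 180 s following compound pin transfer, in inducible HEK293 Trex D2 cells (force-coupled); dopamine controls included. Positive calcium responses during this window marked compounds as potential agonists.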
D2 antagonist: HTS Assay for Allosteric Antagonists of the Human D2 Dopamine Receptor: Primary Screen for Antagonists; hit rate 2% among 340,000; inhibition, % at 10 µM; HEK293 TREx D2 cells, calcium flux, dopamine EC80; D(2) dopamine receptor (Homo sapiens), P14416; in the data active = inhibition above about 30%; inactive = below that, where a call was filed; also: 0% is about no effect
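Inhibition of EC80 dopamine-driven calcium flux, recorded kinetically, defines activity here; cells are a tetracycline-induced HEK293 T-REx line expressing force-coupled D2.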
D2 PAM-1: HTS Assay for Positive Allosteric Modulators of the Human D2 Dopamine Receptor: Primary Screen for Potentiators; hit rate 0.34% among 340,000; HEK293 T-REx D2, calcium flux, EC20 dopamine potentiation; potentiation, % at 10 µM; D(2) dopamine receptor (Homo sapiens), P14416;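 active = potentiation over 3 SD above the plate norm, cut at about 30% in these data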; also: 0% is about no effect
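Tetracycline-induced Hek293 Trex D2 cells, force-coupled to calcium, loaded with no-wash calcium dye. Compound added with 180 s kinetic read for agonism, then EC20 dopamine and a further 180 s read for potentiation.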
D2 PAM-2: Beta-Arrestin HTS for Positive Allosteric Modulators of the Human D2 Dopamine Receptor: Potentiators. D(2) dopamine receptor (Homo sapiens), P14416. DiscoveRx D2 beta-arrestin cells, luminescence, 90 min; 100% = 57 uM dopamine signal. potentiation, % (test concentration not listed). hit rate 0.23% among 360,000. AID 624464, 2012; in the data active = potentiation above about 50%
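PathHunter D2 cells, attached overnight at 37 deg C, received compound in DMSO plus dopamine at EC20 (50 nM final) for 90 min at 37 deg C. Beta-arrestin recruitment was read as luminescence after 1 h with detection reagent at ambient temperature.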
The depositor's hits bear a star; ? = inconclusive; nt = not tested or not shown.

SMILES | D2 ag-1 | D2 ag-2 | D2 antagonist | D2 PAM-1 | D2 PAM-2
O=S(=O)(c1ccc(F)cc1)N1CCC(n2c(C(F)(F)F)nc3cccnc32)CC1 | nt | 0 | nt | -7 | nt
COc1ccc(CCNCC(=O)Nc2ccc(C)c(S(=O)(=O)N(C)C)c2)cc1 | -1 | 2 | 33* | -5 | -17
COc1cc(C(=O)OC(C)CN2CCN(C)CC2)cc(OC)c1OC (centres undefined) | -2 | 0 | -3 | 1 | -10
Cc1ccc(CN=c2c([N+](=O)[O-])nn(-c3ccc4c(c3)OCCO4)n2O)cc1 | ? | -1 | 3 | -18 | 135*
CC(C)=CCN1CCN(CCC2=C(C)CCCC2(C)C)CC1CCO (centres undefined) | -3 | 0 | 61* | -17 | -5
Cc1cc([N+](=O)[O-])ccc1NC(=O)/C=C/c1cccs1 | -3 | -1 | 44* | -20 | -27
CCC(Sc1nncn2c1cc1occc12)C(=O)Nc1ccc(C)c(Cl)c1 (centres undefined) | nt | nt | nt | -3 | nt
CCn1nc(C)c2c(-c3ccccc3)cc(=O)n(C(C)C(=O)NCCC(C)C)c21 (centres undefined) | nt | 1 | nt | 9 | nt
Cc1cc(C)n(-c2nc(C)c(C)c(=O)n2CC(=O)Nc2ccc(Cl)c(Cl)c2)n1 | nt | -4 | nt | -4 | nt
COc1ccc(CN2CCC(=O)N([C@H](CO)c3ccccc3)CC2)cc1 | -2 | 0 | 52* | -11 | -20
CN1/C(=C\C(=O)C(F)F)C(C)(C)c2ccccc21 | 1 | 0 | 47* | -4 | -12
Cn1cccc1Cc1nnc(SCC(=O)NC2CCCC2)n1-c1ccc(F)cc1 | -3 | 2 | 36* | -1 | 2
Cc1ccc(S(=O)(=O)c2cn(C)c3cc(N4CCCCCC4)c(F)cc3c2=O)cc1 | nt | -1 | nt | 5 | nt
COc1ccc(N2CCN(S(=O)(=O)c3ccc4c(c3)CCCN4C(C)=O)CC2)cc1 | nt | 1 | nt | -3 | nt
CN(C)CCCN1C(=O)c2cccc3c([N+](=O)[O-])ccc(c23)C1=O | ? | 1 | 1 | -4 | 63*
O=C(C1CC1)N1CCc2cc(Br)cc(S(=O)(=O)NC3CCCCC3)c21 | -3 | 0 | 40* | -4 | -6
Fc1ccc(N2CCN(Cc3cn[nH]c3-c3ccccc3)CC2)cc1 | 1 | 6 | -4 | -14 | -15
Cc1nn(CC(C)C)c(=S)[nH]c1=O | -4 | 0 | 32* | 14 | -15
Brc1cnc(N2CCCC2)nc1N1CCOCC1 | -3 | 0 | 35* | 4 | -2
CC(C)Oc1ccc(CNS(=O)(=O)c2ccc(-c3cc(C(F)(F)F)on3)s2)cc1 | nt | 0 | nt | 2 | nt
COc1ccccc1N1CCN(C(CNC(=O)C(=O)NCCc2ccccc2)c2cccnc2)CC1 (centres undefined) | nt | -1 | nt | 5 | nt
Cc1cc(OCC(=O)O/N=C(\N)c2ccccc2)ccc1Br | 7 | 30* | 1 | -11 | 0
CN(CCOc1cccc(C(F)(F)F)c1)Cc1ccccc1 | -7 | nt | nt | nt | -20
COc1cc(C(=O)Nc2nonc2-c2ccc(C)c(C)c2)cc(OC)c1OC | nt | 1 | nt | 3 | nt
CCOc1ccccc1NS(=O)(=O)c1c(-c2ccc(C)cc2)csc1C(=O)OC | nt | 1 | nt | 7 | nt
CCc1nn(CC(=O)NCc2ccc(OC)cc2OC)c(=O)c2cc3c(OC)cccc3n12 | nt | 2 | nt | nt | nt
COc1cccc(-c2cc3c(-n4cccc4)ncnc3o2)c1 | -3 | -1 | 37* | 9 | -15
Cc1ccc(/C=C/C(=O)Oc2ccc(C#N)cc2)o1 | nt | 0 | 48* | 3 | nt

From PubChem BioAssay
